The source of these data is PubChem BioAssay (NCATS).

Test [1] deals with Phospholipid hydroperoxide glutathione peroxidase GPX4 (Homo sapiens) (UniProt P36969). Put plainly: Primary qHTS Assay for Inhibitors of Recombinant Selenoprotein Glutathione Peroxidase 4 (GPX4) (AID 1845192). Also: nearly all actives have a fitted effect of over 65% in size. In short, it runs like this: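 NADPH consumption followed by fluorescence at 340/450 nm, t=0 and after 15 min at room temperature. Reaction started with cumene hydroperoxide (0.5 mM final) after 30 min compound–GPX4 preincubation; final 200 nM GPX4, 100 nM GR, 1 mM GSH, 0.5 mM NADPH.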
(In qHTS, concentration-response curves come from the screen itself.)

Test [2] in a line: Quantitative High-Throughput drug screen in 47 multiple myeloma cell lines against the NCATS MIPE library collection: FR4_PLB cell viability assay (AID 1918924; also: nearly all actives have a fitted effect of over 35% in size; also: potency is read from the fitted curve at half-maximal effect). In short, it runs like this: (§1)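 Approved and investigational drugs from MIPE 4.0 were added by pin tool to 500 cells per well. After 48 hours at 37C, ATP-based CellTiter-Glo luminescence indicated remaining viability.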

Test [3] in a line: Quantitative High-Throughput drug screen in 47 multiple myeloma cell lines against the NCATS MIPE library collection: Delta47_JCRB cell viability assay (AID 1918925; also: nearly all actives have a fitted effect of over 45% in size; also: potency is read from the fitted curve at half-maximal effect). The method in brief:
(§2)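 CellTiter-Glo luminescence (ATP) after 48 h compound exposure, 37C/5% CO2; 500 cells/well; MIPE 4.0 approved/investigational drugs pinned in; DMSO = 100%, media only = 0% viability.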

Test [4] can be described thus: Quantitative High-Throughput drug screen in 47 multiple myeloma cell lines against the NCATS MIPE library collection: EJM_DSMZ cell viability assay (AID 1918926; also: nearly all actives have a fitted effect of over 30% in size; also: potency is read from the fitted curve at half-maximal effect). In short, it runs like this:
as §2

The nature of test [5]: Quantitative High-Throughput drug screen in 47 multiple myeloma cell lines against the NCATS MIPE library collection: AMO1_DSMZ cell viability assay (AID 1918927; also: nearly all actives have a fitted effect of over 30% in size; also: potency is read from the fitted curve at half-maximal effect). The method in brief: as §2
Test [6] in a line: Quantitative High-Throughput drug screen in 47 multiple myeloma cell lines against the NCATS MIPE library collection: ARP1_JJKsccF8 cell viability assay (AID 1918928; also: nearly all actives have a fitted effect of over 40% in size; also: potency is read from the fitted curve at half-maximal effect). The method in brief:
(§3)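 Viability screen: myeloma cells (500/well) incubated 48 h at 37 °C, humidified 5% CO2, with pinned library compounds; CellTiter-Glo added, luminescence read; DMSO wells set 100%, medium-only wells 0%.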

Test [7] is described as follows: Quantitative High-Throughput drug screen in 47 multiple myeloma cell lines against the NCATS MIPE library collection: Karpas620_DSMZ cell viability assay (AID 1918959). Also: nearly all actives have a fitted effect of over 30% in size. Also: potency is read from the fitted curve at half-maximal effect. In short, it runs like this:
as §1

A short description of test [8]: Quantitative High-Throughput drug screen in 47 multiple myeloma cell lines against the NCATS MIPE library collection: KMM1_JCRB cell viability assay (AID 1918960). Also: nearly all actives have a fitted effect of over 30% in size. Also: potency is read from the fitted curve at half-maximal effect. In short, it runs like this: as §3
Test [9] in a line: Quantitative High-Throughput drug screen in 47 multiple myeloma cell lines against the NCATS MIPE library collection: ARD_JJKsccE7 cell viability assay (AID 1918929; also: potency is read from the fitted curve at half-maximal effect). The method in brief:
as §2

For test [10], the target named is Luciferin 4-monooxygenase (Photinus pyralis) (UniProt P08659). Put plainly: Primary firefly luciferase (FLuc) qHTS assay for identification of artifact compounds. (AID 1845220). Also: nearly all actives have a fitted effect of over 60% in size. In short, it runs like this: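 Compounds sat 15 min at room temperature with 10 uM luciferin and 10 uM ATP (pH 7.6 Tris acetate). Firefly luciferase (10 nM final) was then added, and luminescence was read 5 min later. Data normalized to no-enzyme and DMSO controls were Hill-fitted.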

The nature of test [11]: Primary fluorescence-based thiol-reactive (MSTI) qHTS assay for identification of artifact compounds. (AID 1845221). Also: nearly all actives have a fitted effect of over 65% in size. Also: potency is read from the fitted curve at half-maximal effect. The method in brief:
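A multi-concentration qHTS design tested compounds against 4 uM MSTI, pH 7.4 phosphate-buffered saline. Plates were protected from light for 1 h at room temperature before imaging fluorescence.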

Test [12] concerns Nanoluciferase (engineered Oplophorus gracilirostris luciferase). Put plainly: Primary Nanoluciferase (NLuc) qHTS assay for identification of artifact compounds. (AID 1845222). Also: series mostly up to about 54 µM. In short, it runs like this: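 Luminescence from secreted NLuc (filtered, 1:55-diluted S16 cell medium) read 5 min after Nano-Glo substrate; compounds preincubated 15 min, RT. Hill fits of inhibition normalized to DMSO and no-enzyme.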

Test [13] has as its target Glutathione peroxidase 1 (Homo sapiens) (UniProt P07203). As to the kind of experiment: Primary qHTS Assay for Inhibitors of Recombinant Selenoprotein Glutathione Peroxidase 1 (GPX1) (AID 1845191). Also: nearly all actives have a fitted effect of over 65% in size. The method in brief:
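NADPH consumption tracked by fluorescence at 340/450 nm between t=0 and t=15 min, room temperature. Final mix: 10 nM GPX1, 100 nM glutathione reductase, 1 mM GSH, 0.5 mM NADPH, 0.5 mM cumene hydroperoxide, 0.01% BSA; 30 min compound–enzyme preincubation.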

The nature of test [14]: Primary redox qHTS assay for identification of artifact compounds. (AID 1845223). Also: potency is read from the fitted curve at half-maximal effect. The method in brief: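 Redox-cycling detection via DTT (250 uM final) oxidation coupled to Amplex Red (25 uM)/HRP (250 mU/mL) in HBSS. 15 min preincubation plus 30 min after DTT, room temperature. Ex/Em 525/598 nm; 4-parameter Hill fit against DMSO and 10 uM DA3003.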

Each structure is given as a SMILES string. Values without a mark were called inactive. Results filed as inconclusive are left out. Activity calls are given as the source filed them. Calls follow the shape of the dose curve; as a rule, active = well fitted curve in the direction sought with a large enough effect; inconclusive = small, poorly fitted or top-dose-only effect, or another doubt; inactive = no such curve, though single readings can be large; an effect the other way counts as inactive or inconclusive. Positions of bridges follow the written chain, without caps; N, C: chain ends. Non-standard residues stand in square brackets, D forms with d. Residues, ends and D or L forms follow the SMILES beside them. ξ: configuration not given here. *: point of attachment. Octanoyl(6-Me) = CCC(C)CCCCC(=O)*; ξThr(3R) = C[C@@H](O)C(N)C(=O)O; dDab = NCC[C@@H](N)C(=O)O; Dab = NCC[C@H](N)C(=O)O

Chain of Phospholipid hydroperoxide glutathione peroxidase GPX4 (Homo sapiens) (P36969 whole entry, looked up): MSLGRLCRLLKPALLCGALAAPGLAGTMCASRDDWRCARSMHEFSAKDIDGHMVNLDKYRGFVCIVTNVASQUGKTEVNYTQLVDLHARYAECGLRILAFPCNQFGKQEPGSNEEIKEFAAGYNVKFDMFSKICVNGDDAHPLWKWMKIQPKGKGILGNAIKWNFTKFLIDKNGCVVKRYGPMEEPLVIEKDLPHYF
Chain of Glutathione peroxidase 1 (Homo sapiens) (P07203 whole entry, looked up): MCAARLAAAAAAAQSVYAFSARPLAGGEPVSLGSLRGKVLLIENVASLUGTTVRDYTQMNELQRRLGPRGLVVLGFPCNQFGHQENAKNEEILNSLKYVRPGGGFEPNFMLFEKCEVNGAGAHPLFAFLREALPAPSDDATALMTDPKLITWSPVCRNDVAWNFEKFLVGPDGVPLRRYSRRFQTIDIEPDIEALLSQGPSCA

As for `CCC(C)CCCCC(=O)N[C@@H](CCN)C(=O)NC(C(=O)N[C@H](CCN)C(=O)N[C@@H]1CCNC(=O)C([C@@H](C)O)NC(=O)[C@@H](CCN)NC(=O)[C@@H](CCN)NC(=O)[C@@H](CC(C)C)NC(=O)[C@H](Cc2ccccc2)NC(=O)[C@H](CCN)NC1=O)[C@@H](C)O` (stereo partly drawn) ({Octanoyl(6-Me)}-[Dab][ξThr(3R)][dDab][dDab][Dab]F[dL][dDab][dDab][ξThr(3R)]; lactam 4-C), the Potency result in test [1], in test [2], in test [3], in test [4], in test [5] and in [6] was “inactive” throughout. The Potency entry in test [7] and in test [8] was “inactive” throughout.

In the case of `CC(=O)OC[C@@H]1O[C@@H](n2ccc(=O)[nH]c2=O)[C@H](OC(C)=O)[C@H]1OC(C)=O`, the Potency result in test [1], in test [2], in test [3], in test [4], in test [5] and in [6] was “inactive” in each case. Moreover, the Potency result in [9], in test [7] and in test [8] was “inactive” each time.

For the compound `CCc1ccc(C(=O)Nc2cc(CN3CCN(C)CC3)cc(C(F)(F)F)c2)cc1C#Cc1cnc2ccnn2c1`, the Potency entry in test [1], in test [10] and in test [11] was “inactive” throughout. The result in test [12] was inactive. Further, the Potency in test [2] was 11.8 µM (active); in test [3], 13.2 µM (active); in test [4] it was 16.6 µM (active); in test [5], 4.69 µM (active); in test [6], 5.9 µM (active); in test [9], 8.33 µM (active). In addition, the Potency in test [7] was 5.26 µM (active); in test [8], 6.62 µM (active).

For the compound `CCn1c(=O)c2c(nc(C=Cc3ccc(OC)c(OC)c3)n2C)n(CC)c1=O`, the Potency result in [1], in test [2], in test [3], in [6] and in [7] was “inactive” throughout.

In the case of `N[C@H]1CN(c2c(F)cc3c(=O)c(C(=O)O)cn(C4C[C@@H]4F)c3c2Cl)CC12CC2` (stereo partly specified), the Potency entry in [13], in test [10], in [11], in [14], in test [2] and in test [4] was “inactive” in each case. The Potency entry in test [5], in test [6], in [9], in [7] and in [8] was “inactive” in each case. Further, the compound was called inactive in [12].

For `O=S(=O)(O)CCSSCCS(=O)(=O)O`, the Potency result in [13], in test [2], in test [4], in test [6], in test [9] and in [7] was “inactive” each time. Moreover, in test [8], the Potency entry is “inactive”.

For the compound `CCCCCCCCCCCCc1ccc(S(=O)(=O)Nc2nncs2)cc1`, the Potency entry in test [13], in [2], in test [6] and in test [7] was “inactive” in each case. For the same compound, in test [3], the Potency was 0.935 µM (active).

For the compound `Cn1cc(-c2ccc3ncc(Cc4ccc5ncccc5c4)n3n2)cn1`, the Potency entry in [13], in test [10], in test [11], in [14], in test [2] and in test [4] was “inactive” each time. For the same compound, the Potency result in [6], in test [9] and in test [7] was “inactive” in each case. The result in test [12] was inactive. Also, the Potency in test [5] was 14.8 µM (active).

Turning to `Cn1cnc(=N)c2[nH]cnc21`, the Potency entry in [1] was “inactive”. The Potency in test [2] was 0.148 µM (active); in [3] it was 0.132 µM (active); in test [4], 0.526 µM (active); in test [5], 0.0833 µM (active); in test [6] it was 0.118 µM (active); in test [9] it was 0.105 µM (active). The Potency in test [7] is 0.296 µM (active).

On to `COc1cc([C@@H]2c3cc4c(cc3[C@H](O)[C@H]3COC(=O)[C@@H]23)OCO4)cc(OC)c1OC`, for which the Potency result in test [1] is “inactive”. Moreover, the Potency in [2] is 0.0296 µM (active); in [3], 0.166 µM (active); in test [4], 0.59 µM (active); in test [5] it was 0.0264 µM (active); in test [6] it was 0.0526 µM (active); in test [9] it was 0.059 µM (active). In test [8], the Potency was 0.0833 µM (active).

Consider `C[C@H](O)[C@@H]1C(=O)N2C(C(=O)O)=C(S[C@@H]3CN[C@H](CNS(N)(=O)=O)C3)[C@@H](C)[C@@H]12`, for which the Potency entry in [1], in test [10], in test [2], in [3], in test [4] and in test [6] was “inactive” in each case. Besides, the Potency result in test [7] was “inactive”. For the same compound, the outcome in [12] was inactive.

As for `Cc1coc2c1C(=O)C(=O)c1c-2ccc2c(C)cccc12`, the Potency entry in [1], in test [10], in test [5], in [9] and in test [8] was “inactive” throughout. Moreover, the Potency is 3.36 µM (active) in test [11]; 1.06 µM (active) in test [14]; 20.9 µM (active) in test [2]; 16.6 µM (active) in test [4]; 6.62 µM (active) in [7]. In test [12], the call was inactive.

For the compound `CN(C)CC(=O)N1CCC(c2ccc(NC(=O)c3ncc(C#N)[nH]3)c(C3=CCCCC3)c2)CC1`, the Potency result in [1], in [10], in test [11], in test [14], in test [2] and in [6] was “inactive” in each case. Further, the Potency result in [7] and in test [8] was “inactive” in each case. The result in test [12] was inactive. For the same compound, the Potency in test [3] is 18.7 µM (active); in [4], 18.7 µM (active); in test [5], 7.43 µM (active).

Take `Cc1cncc2cccc(S(=O)(=O)N3CCCN(C(=O)CN)C[C@@H]3C)c12`: the Potency entry in test [1], in test [10], in [11], in [14] and in test [8] was “inactive” throughout. The compound was classed as inactive in test [12]. In addition, the Potency is 23.5 µM (active) in test [3], 23.5 µM (active) in test [4], 10.5 µM (active) in test [5] and 16.6 µM (active) in test [9].

In the case of `COc1cc(C(C)C)c(Oc2cnc(NC(CO)CO)nc2N)cc1I`, the Potency entry in test [1] and in test [6] was “inactive” each time. The values for the Potency in test [2], in [4] and in [5] were 5.26 µM (active), 0.469 µM (active) and 14.8 µM (active), respectively.
